By Inhibition is commonly meant how much of the control response was suppressed. A lower Inhibition goes with little suppression.

The test has as its system Plasmodium falciparum. Briefly: GSK_TCMDC: Inhibition of Plasmodium falciparum Dd2 in whole red blood cells, using parasite LDH activity as an index of growth. Test compounds present at 2uM. The format is functional.
`COc1ccc(NC(=O)c2ccc(-c3cc(NC(=O)c4ccnc(N5CCCC5)c4)ccc3C)s2)cc1N1CCN(C)CC1.O=C(O)C(F)(F)F` registered an Inhibition of 100%.
With `Cc1nc(N)nc(N)c1-c1ccc(Cl)c(Cl)c1` [METOPRINE], the Inhibition is on record as 0%.
In turn, `CN1CCN(CCCN(C(=O)Nc2cc(C(F)(F)F)cc(C(F)(F)F)c2)c2ccccc2Cc2ccccc2)CC1` yielded an Inhibition of 92%.
The figure for `CC(ON1C(N)=NC(N)=NC1(C)C)c1ccccc1` (stereo not drawn) is 58%.
The same measure for `CCOc1ccccc1C1C(C(=O)C(C)(C)C)N2c3ccc(Br)cc3C=CC2C12C(=O)c1ccccc1C2=O` (stereo not drawn): 94%; for `Cc1ccc(CNC(=O)[C@H](CC(C)C)Nc2cc(C)nc(NCC3CCCCC3)n2)cc1.O=C(O)C(F)(F)F`: 44%.
Take `CC(C)N(Cc1cnc(N)c(C#N)n1)c1ccc(Cl)c(Cl)c1`: the Inhibition was 63%.
With `COc1cccc(C=Cc2nc(=O)c3ccccc3o2)c1OC`, the Inhibition was 97%.

For the origin of these results see ChEMBL document CHEMBL1157539, “Thousands of chemical starting points for antimalarial lead identification” (Nature, 2010).
